This is a sample that favours compounds with a hit; in the whole collection about 21% have one here.
TDP1 cell noCPT: qHTS for Inhibitors of human tyrosyl-DNA phosphodiesterase 1 (TDP1): qHTS in cells in absence of CPT. Potency, µM (series often up to 46.2 µM), without a hit: at the top dose activity change, negative = growth inhibition, hits mostly inhibitors. AID 686978, 2013. DT40 Tdp1-/- hTDP1 cells, no CPT, ATP luminescence, 48 h. 420,000 tested, 15% active; also: potency is read from the fitted curve at half-maximal effect; % is scaled to controls: 0 for no effect and ±100 for the full control effect; nearly all actives have a fitted effect of over 55% in size
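Cells were dispensed at 400 per well, compounds added by pin tool, plates incubated ≥48 hr at 37 °C, then CellTiter-Glo added for 30 min at room temperature before luminescence reading. Line: DT40 Tdp1-/- complemented with hTDP1; camptothecin omitted.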
DRD3 agonist: qHTS of D3 Dopamine Receptor Agonist: qHTS; D(3) dopamine receptor (Homo sapiens), P35462; D3R DiscoveRx beta-arrestin cells, luminescence, 90 min; max activation, %; 410,000 tested, 0.58% active; AID 652048, 2013; in the data active = max activation above about 30%; also: 0% is about no effect
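Cells at 1500/well, incubated overnight, then treated with pinned compounds (dopamine as control) for 90 min at 37 degrees C. DiscoveRx reagent added for 30 - 60 minutes at room temperature; luminescence read.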
IL1B secr inh: qHTS for Inhibitors of Inflammasome Signaling: IL-1-beta AlphaLISA Primary Screen; activity change, % at 57.5 µM; 360,000 tested, 4.7% active; THP-1 LPS/ATP IL-1B secretion, AlphaLISA, 16 h; active compounds read low; in the data active = activity change below about -50%; inconclusive = mostly about -30% to -49%; also: % is scaled to controls: 0 for no effect and ±100 for the full control effect
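THP-1 cells pretreated 1 hr with compounds (up to 57.5 uM final), then stimulated with LPS (250 ng/mL final) plus ATP (1.25 mM final); secreted IL-1B measured by AlphaLISA after 16 hr, decreased signal indicating inhibition.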
ClpP mod: qHTS Assay for Activators of ClpP; ATP-dependent Clp protease proteolytic subunit (Bacillus subtilis (strain 168)), P80244; purified B. subtilis ClpP, FRET peptide cleavage, 20 min; Potency, µM (doses to about 57.5 µM), without a hit: at the top dose activity change, negative = active; 340,000 tested, 1.9% active; AID 651965, 2013; active = well fitted falling curve with a large enough effect; inconclusive = small, poorly fitted or top-dose-only effect; inactive = no such curve, though single readings can be large or run the other way; also: potency is read from the fitted curve at half-maximal effect; the source files actives as falling curves though it sought activators and does not explain the sign; nearly all actives have a fitted effect of over 65% in size
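Buffer: 100 mM Tris/HCl pH8, 100 mM KCl, 0.05% low protease BSA, 2.5% glycerol, 0.01% Tween-20. ClpP 10 microg/mL final; 20 min RT; delta FRET normalized to ADEP and DMSO controls.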
D3 antag: qHTS of D3 Dopamine Receptor Antagonist: qHTS; D(3) dopamine receptor (Homo sapiens), P35462; D3R cells, DiscoveRx beta-arrestin luminescence, antagonist mode; active compounds read low; max response, negative = inhibition, %; 360,000 tested, 2.5% active; AID 652054, 2013; in the data active = max response below about -50%; inconclusive = no clear call, values can overlap the other calls; also: % is scaled to controls: 0 for no effect and ±100 for the full control effect
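Cells plated overnight at 1500 cells/well, then exposed to library compounds with dopamine controls for 90 minutes at 37 degrees C. DiscoveRx reagent added for 30–60 minutes at room temperature; luminescence read, quantitative HTS format.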
TDP1 cell CPT: qHTS for Inhibitors of human tyrosyl-DNA phosphodiesterase 1 (TDP1): qHTS in cells in presence of CPT. chicken DT40 Tdp1-/-;hTDP1 cells + 20 nM CPT, ATP luminescence, 48 h. Potency, µM (highest dose often 46.2 µM), for inactives: at the highest dose activity change, negative = growth inhibition, most hits filed as inhibitors. 420,000 tested, 12% active. AID 686979, 2013; also: potency is read from the fitted curve at half-maximal effect; % is scaled to controls: 0 for no effect and ±100 for the full control effect; nearly all actives have a fitted effect of over 55% in size
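Chicken DT40 Tdp1-/- cells stably complemented with human TDP1 were seeded at 400 cells/well in medium containing 20 nM camptothecin, exposed to pin-transferred compounds, and grown at 37 °C for at least 48 hr. Viability was read as ATP luminescence.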
* hit, by the source's call; i = inactive; u = inconclusive; x = no result given; [ ] = another dose, or the depositor's remark. Unless noted, calls follow the shape of the dose curve; as a rule, active = well fitted inhibition curve with a large enough effect; inconclusive = small, poorly fitted or top-dose-only effect; inactive = flat fitted curve, though single readings scatter.

SMILES	TDP1 cell noCPT	DRD3 agonist	IL1B secr inh	ClpP mod	D3 antag	TDP1 cell CPT
O=c1cnc2cnc(N3CCNCC3)nc2n1CCc1ccccc1	-24%	x	x	x	x	10%
CN(C)CCCN(C(=O)c1ccc(S(=O)(=O)N2CCCCCC2)cc1)c1nc2cc3c(cc2s1)OCO3	u	-3	-12	0%	-6	u
COc1ccc(C(CC(=O)Nc2ccc(C(C)=O)cc2)N2Cc3ccccc3C2=O)cc1 (centres undefined)	-4%	-3	x	-1%	x	-9%
Cc1ccc(-n2cc(-c3ccccc3)c3c(N4CCOCC4)ncnc32)cc1	u	2	u	x	27	-29%
CCOc1ccc(CNC(=O)C(C)n2nc(C)c3c(C)n(-c4ccccc4)nc3c2=O)cc1 (centres undefined)	-10%	4	14	0%	6	3%
COc1ccccc1CNC(=O)CCc1c(C)c2cc3c(C)coc3cc2oc1=O	u	-18	x	-11%	x	u
O=C(Cn1c(NCCO)nc2ccccc21)c1ccc(F)cc1	-12%	0	-4	-1%	8	-13%
CCOc1ccc(NC(=O)NC23CC4CC(CC(C4)C2)C3)cc1	23µM*	-6	-67*	x	-24	21µM*
CCOC(=O)C1CCN(S(=O)(=O)c2ccccc2[N+](=O)[O-])CC1	7%	6	1	-1%	39	28%
COc1cccc(-c2nc(SCC(=O)Nc3ccc4c(c3)OCCO4)c(-c3ccc(C)cc3)[nH]2)c1	23µM*	-1	x	28µM*	x	u
Cc1cc(N2CCN(C)CC2)nc2ccc(NC(=O)CCC(=O)NCCC(C)C)cc12	-26%	-5	1	4%	1	-3%
Cc1c(C)c(C)c(S(=O)(=O)NCCC(=O)N2CCN(Cc3ccc(C#N)cc3)CC2)c(C)c1C	8.2µM*	-5	8	0%	-16	16µM*
Cc1cc(-c2nn(-c3ccccc3)cc2/C=C2\SC(N)=NC2=O)ccc1OC(C)C	u	25	-8	-1%	-5	u
O=C(Cn1cc(F)c(=O)[nH]c1=O)NCCO	22%	-1	-2	-3%	-2	-2%
CCOC(=O)c1c(NC(C)=O)sc2c(OC)c(Br)ccc12	-22%	11	-18	0%	17	-20%
Cc1ccc(C)c(S(=O)(=O)c2nnn3c2nc(N2CCCCC2)c2sccc23)c1	u	11	x	u	x	u
CN(C)c1ccc(C(CN)c2c[nH]c3ccccc23)cc1 (centres undefined)	21µM*	5	0	0%	-23	18µM*
CCCN1C2CCCC1CC(NC(=O)Nc1ccc(C(C)C)cc1)C2 (centres undefined)	u	-3	11	-3%	u	23µM*
N#CCSc1nnc(COc2cccc3ccccc23)n1-c1cccc(Cl)c1	21µM*	2	u	-1%	23	u
COc1ccc(N2CCN(c3ccc(S(=O)(=O)N(C(C)C)C(C)C)cn3)CC2)cc1	7.3µM*	-3	6	x	-4	4.6µM*
Cc1nc(N)sc1-c1csc(Nc2cc(N(C)C)ccc2Cl)n1	13µM*	-1	0	0%	-25	7.3µM*
CCN(CC)C(=O)Cn1cc(S(=O)(=O)CC(=O)Nc2cc(OC)ccc2OC)c2ccccc21	-12%	-2	i	1%	-12	-19%
CCOC(=O)C1CCCN(C(=O)c2cccc(NC(=O)c3nsc4ccccc34)c2)C1 (centres undefined)	21µM*	-2	x	1%	x	21µM*
O=C(c1ccccc1Br)N1CCC(c2nc3ccccc3s2)CC1	29µM*	-1	-17	-1%	-6	u
N#CC(c1ccc(F)cc1)c1ccc(C(=O)c2ccccc2)cc1 (centres undefined)	u	2	-10	0%	7	u
SMILES	TDP1 cell noCPT	DRD3 agonist	IL1B secr inh	ClpP mod	D3 antag	TDP1 cell CPT
Cc1cc(C)c2c(c1)CC(C)(C)CC2=O	1%	3	19	-2%	5	25%
COc1ccc(CC(=O)Nc2ccccc2NC(=O)Cc2ccc(OC)cc2)cc1	3%	-4	8	0%	6	-1%
COc1ccc(N(CC(=O)Nc2cccc(N(C)S(C)(=O)=O)c2)S(=O)(=O)c2ccc(F)cc2)cc1	u	-8	-18	0%	1	16µM*
O=C(Cc1ccccc1)Nc1nnc(-c2ccco2)o1	-15%	-6	-15	x	-23	3%
Cc1ccc(CCNc2nc3c(S(=O)(=O)c4ccccc4)nnn3c3ccsc23)cc1	u	-7	x	-25%	x	-22%
COCC(C)N1CC(O)=C(c2nc(-c3ccc(Cl)cc3)cs2)C1=N (centres undefined)	-28%	3	-53*	x	-9	-27%
CN(C)Cc1ccccc1-c1nc(NCc2ccccc2)c2ccccc2n1	6.5µM*	x	x	x	x	16µM*
NC(=O)CSc1nnc(-c2ccco2)n1-c1ccc(F)cc1	u	-3	0	-3%	-12	-5%
CCCn1c2ccccc2c2cnn(CC(=O)NCCc3ccc(OC)cc3OC)c(=O)c21	u	2	x	1%	x	u
COC(=O)C1=NN(C(=O)c2ccccc2)C(O)(c2ccc([N+](=O)[O-])cc2)C1 (centres undefined)	-7%	-7	3	0%	-15	5%
CN(C)c1oc(/C=C/c2ccccc2)nc1C#N	-24%	3	2	-46%	10	-21%
Cc1cccc(C)c1Nc1c(-c2ccsc2)nc2ccccn12	5.8µM*	7	x	28µM*	x	7.3µM*
COc1ccc(-c2noc3c2-c2nc(-c4ccccc4)sc2CC3)cc1	-18%	6	-11	4%	13	-22%
CCOC(=O)C1CCN(c2cc3c(cc2NC(=O)c2ccccc2OCC)n(C)c(=O)n3C)CC1	5.8µM*	5	38	-2%	25	21µM*
c1ccc(CSc2ncnc3c2ncn3C2CCCCO2)cc1 (centres undefined)	u	-8	-50*	x	3	-25%
O=C(NCc1ccc(F)cc1)c1ccc2oc(=O)n(Cc3ccccc3)c2c1	u	-5	x	1%	x	u
Cc1ccc(NC(=O)[C@H](C)NC(=O)C2CCN(C(=O)[C@@H](N)C(C)C)CC2)cc1	-10%	0	5	-3%	10	-1%
